In PubChem BioAssay AID623880 (Broad Institute, 2012) one finds outcome data, which are given here for one compound.

For the test, the target named is Scavenger receptor class B member 1 (Mus musculus) (UniProt Q61009). Put plainly: mouse SR-BI DiI-HDL transfer blockers – ldlA[mSR-BI] CHO cells, fluorescence plate reader, dry powder, set 9, dose response (AID 623880).

Molecules are shown by their SMILES. Results with a measured potency or affinity are listed apart. The source made the active and inactive calls.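 How the source made its calls: active means compounds lowering HDL dye uptake whose fitted half-effect dose is at most twice the top valid dose; inconclusive means flat curve with moderate signal loss, or poor fit; inactive means the rest.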

Sequence of Scavenger receptor class B member 1 (Mus musculus) (Q61009 whole entry, looked up): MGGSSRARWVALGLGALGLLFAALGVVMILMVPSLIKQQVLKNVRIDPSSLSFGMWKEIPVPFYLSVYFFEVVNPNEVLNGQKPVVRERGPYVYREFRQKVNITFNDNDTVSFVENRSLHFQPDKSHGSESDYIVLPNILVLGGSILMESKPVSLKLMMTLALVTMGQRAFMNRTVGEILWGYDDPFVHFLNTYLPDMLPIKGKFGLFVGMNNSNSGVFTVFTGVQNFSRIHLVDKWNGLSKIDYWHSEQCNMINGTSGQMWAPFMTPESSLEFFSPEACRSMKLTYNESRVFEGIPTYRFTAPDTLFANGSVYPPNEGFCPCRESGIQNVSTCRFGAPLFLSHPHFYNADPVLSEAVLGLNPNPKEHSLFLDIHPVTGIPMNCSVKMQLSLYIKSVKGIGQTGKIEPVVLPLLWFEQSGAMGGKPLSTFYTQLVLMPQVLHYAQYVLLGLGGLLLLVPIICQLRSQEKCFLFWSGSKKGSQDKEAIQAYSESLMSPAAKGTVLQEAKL

Regarding `Cc1ccc(OCc2cc(C(=O)N3CCCC(O)C3)no2)cn1` (stereo unspecified), the compound was classed as inactive.
